# Screening results (PubChem BioAssay)
# The entries come from a sample that favours hits as a whole.
# 14-3-3g Raf – 14-3-3 gamma protein interaction modulation. inhibition, % at 40 µM. actives 0.19% (n = 160,000). P61981. FP, 14-3-3gamma / TMR-pS259-Raf peptide binding; in the data active means inhibition above about 30%;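 further: 0% = protein plus tracer without compound and 100% = blank with tracer alone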
# Target sequence (P61981 whole entry, looked up): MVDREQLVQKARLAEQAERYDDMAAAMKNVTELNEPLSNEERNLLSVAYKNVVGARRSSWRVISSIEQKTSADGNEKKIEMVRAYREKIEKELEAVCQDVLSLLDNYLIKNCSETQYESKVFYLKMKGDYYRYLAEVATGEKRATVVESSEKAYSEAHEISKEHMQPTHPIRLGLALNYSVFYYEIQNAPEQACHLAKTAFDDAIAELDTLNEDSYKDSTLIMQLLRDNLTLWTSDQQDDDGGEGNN
# * hit, by the source's call.
SMILES,14-3-3g Raf
CCOC(=O)SC1=N/C(=C\c2ccc(N(C)C)cc2)C(=O)S1,-63
CCSc1nnc2c(n1)OC(c1ccccc1Cl)Nc1ccccc1-2 (stereo not given),98*
O=C(CCNS(=O)(=O)c1ccc(Cl)cc1)NCc1cccnc1,-3
CN1C(=O)c2cccc(NCCCCN3C(=O)c4ccccc4C3=O)c2C1=O,0
Cc1cccc(C2C=C(c3ccc(Cl)cc3)Nc3nnnn32)c1 (stereo not given),-20
CS(=O)(=O)c1ccc2nc(NC(=O)c3ccccc3F)sc2c1,23
O=C(O)c1cccc(NC2=C(N3CCCC3)C(=O)c3ccccc3C2=O)c1,-22
O=c1nc2sc3[nH]c(=O)sc3cc-2s1,150*
Cc1ccc(O)c(N=Cc2ccc(OCc3ccccc3)cc2)c1,-19
CCCCCN1C2=C(C(=O)CC(C)(C)C2)C(c2cccc(Cl)c2)C2=C1CC(C)(C)CC2=O,2
C#CCn1c2ccccc2c2ccccc21,58*
COCCCNC(=O)c1cccn2c(=O)c3cc4ccccc4cc3nc12,-12
O=C(O)CSc1nnc2c(n1)OC1(CCCC1)Nc1ccccc1-2,-4
CCn1c(CSc2nnc(-c3cccnc3)n2-c2ccccc2C)nc2cc(C(=O)O)ccc21,127*
NC(=O)c1c(NC(=O)c2ccccc2Cl)sc2c1CCCC2,4
CCOc1ccccc1-n1c(SCC(N)=O)nnc1-c1cccnc1,2
CCc1ccc(NS(=O)(=O)c2ccc3[nH]cc(C(=O)NCc4ccccc4)c(=O)c3c2)cc1,-15
Cc1cc(=O)oc(C)c1C(=O)NCc1ccccc1Cl,-9
CCS(=O)(=O)N1N=C(c2ccc(NS(C)(=O)=O)cc2)CC1c1ccc(C)cc1 (stereo not given),-212
O=C(NCc1ccccn1)c1ccc(CS(=O)(=O)Cc2ccc(Cl)cc2)o1,2
CN(C(=O)c1ccc2c(c1)C(=O)c1ccccc1-2)c1ccc([N+](=O)[O-])cc1,-3
O=C(c1cccs1)N1CC(=O)N(CCc2ccccc2)C(=O)C1,-33
CCOC(=O)C1=C(C)NC2=C(C(=O)CC(C)(C)C2)C1c1ccc(O)c([N+](=O)[O-])c1 (stereo not given),7
C=CCN(CC=C)C(=O)C[n+]1ccc(C(N)=O)cc1,40*
N#Cc1c(N)nc2sc(C(=O)Nc3ccc(Br)cc3)c(N)c2c1-c1cccs1,-9
SMILES,14-3-3g Raf
CCSc1nc2ccc(N=Cc3cc(I)ccc3O)cc2s1,-18
C=CCSc1nnc2c(n1)OC(c1ccc(C)cc1)Nc1ccccc1-2 (stereo not given),33*
O=[N+]([O-])c1nn(-c2ccc3c(c2)OCCO3)n(O)c1=NCCc1ccccc1,-12
Cc1ccc2cc3cc(C(=O)N4CCN(c5ccc([N+](=O)[O-])cc5)CC4)oc3nc2c1,-13
Cc1cc(O)c(C=Nc2ccc(C(=O)O)cc2)c(C)c1Cl,3
C/C(O)=c1/c(=O)nc2cccc3c2=c1c1ccccc1c3=O,35*
Cc1ccc(NC(=O)C2C3C=CC4(O3)C2C(=O)N(C2CCC(C)CC2)C4C(=O)NC2CCCC(C)C2C)cc1C (stereo not given),-24
COC(=O)c1sc(NC(=O)c2ccccc2C)nc1C,0
Cc1ccc(-n2c(=O)[nH]cc(C(=O)Nc3ccc4c(c3)OCCO4)c2=O)cc1C,37*
O=C1c2ccccc2C(=O)c2c1ccc1c(=O)o[nH]c21,73*
Cc1nc2n(CC(=O)N3CCCCC3)c3ccccc3n2n1,1
CCOC(=O)c1c(Cl)[nH]c2ccccc2c1=O,-6
CCC(=O)Oc1cc2c(C(=O)OC(C)C)c(C)oc2cc1Br,0
O=C(NC1CCCCCC1)c1c(O)c2ccccc2[nH]c1=O,-6
O=C(O)CCCN1C(=O)c2cccc3c(O)ccc(c23)C1=O,138*
C=COCCN1CCOCC1,-13
Cc1ccc2cc3cc(C(=O)N4CC(C)CC(C)C4)oc3nc2c1 (stereo not given),-4
O=C1c2cccc3c(Cl)ccc(c23)C(=O)N1c1ccccc1,-4
O=c1oc2ccc(Cl)cc2cc1-c1nnc(-c2cccc(F)c2)o1,-9
CC(=O)Nc1ccc(N=Cc2nc(-c3ccc(C)cc3)oc2O)cc1,-6
O=C(CC1Sc2ccccc2NC1=O)Nc1ccc(Cl)c(C(F)(F)F)c1 (stereo not given),-5
Cc1cccc(C(=O)Nc2cccc(NC(=O)c3ccc(F)cc3)c2)c1,2
COCc1cc(=O)[nH]c(/N=C(\N)Nc2cccc(Cl)c2C)n1,4
